Results reported in the supplement of paper PMC11732987, “Enantioselective OTUD7B fragment discovery through chemoproteomics screening and high-throughput optimisation” (Communications Chemistry, 2025).

What was measured:
Test in all cases: log2 ratio of Biotin-Ahx-Ub-VS probe labelling (fragment/DMSO); higher = less target engagement (more negative = stronger competition), active = hit call of the paper (q ≤ 0.05, log2 ratio ≤ -1)
Settings in all cases: compound concentration: 200 uM; treatment time: 3 h
OTUD6B = target: T1, OTUD6B (UniProt Q8N6M0)
T1 sequence (whole entry): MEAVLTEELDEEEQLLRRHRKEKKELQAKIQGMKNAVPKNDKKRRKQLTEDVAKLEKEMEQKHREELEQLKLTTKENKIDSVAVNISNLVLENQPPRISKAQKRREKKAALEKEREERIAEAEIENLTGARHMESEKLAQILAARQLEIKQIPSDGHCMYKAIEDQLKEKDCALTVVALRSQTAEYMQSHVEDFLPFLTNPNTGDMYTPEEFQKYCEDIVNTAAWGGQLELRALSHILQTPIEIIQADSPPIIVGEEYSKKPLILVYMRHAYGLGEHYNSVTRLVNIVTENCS
Outline: (§1)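 Using Biotin-Ahx-Ub-VS at 0.5 µM final for 1 h, DUBs were labelled in HEK293T lysate (495 µg per sample) that had first been treated in triplicate with fragment at 200 µM or vehicle for 3 h. NeutrAvidin enrichment, LysC and trypsin digestion and diaPASEF LC-MS/MS followed. Spectronaut label-free quantities were global-median-normalised. Values are average log2 fragment/vehicle ratios by unpaired t-test, using proteins with ≥2 unique peptides.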

OTUD7B = target: T2, OTUD7B (UniProt Q6GQQ9)
T2 sequence (whole entry): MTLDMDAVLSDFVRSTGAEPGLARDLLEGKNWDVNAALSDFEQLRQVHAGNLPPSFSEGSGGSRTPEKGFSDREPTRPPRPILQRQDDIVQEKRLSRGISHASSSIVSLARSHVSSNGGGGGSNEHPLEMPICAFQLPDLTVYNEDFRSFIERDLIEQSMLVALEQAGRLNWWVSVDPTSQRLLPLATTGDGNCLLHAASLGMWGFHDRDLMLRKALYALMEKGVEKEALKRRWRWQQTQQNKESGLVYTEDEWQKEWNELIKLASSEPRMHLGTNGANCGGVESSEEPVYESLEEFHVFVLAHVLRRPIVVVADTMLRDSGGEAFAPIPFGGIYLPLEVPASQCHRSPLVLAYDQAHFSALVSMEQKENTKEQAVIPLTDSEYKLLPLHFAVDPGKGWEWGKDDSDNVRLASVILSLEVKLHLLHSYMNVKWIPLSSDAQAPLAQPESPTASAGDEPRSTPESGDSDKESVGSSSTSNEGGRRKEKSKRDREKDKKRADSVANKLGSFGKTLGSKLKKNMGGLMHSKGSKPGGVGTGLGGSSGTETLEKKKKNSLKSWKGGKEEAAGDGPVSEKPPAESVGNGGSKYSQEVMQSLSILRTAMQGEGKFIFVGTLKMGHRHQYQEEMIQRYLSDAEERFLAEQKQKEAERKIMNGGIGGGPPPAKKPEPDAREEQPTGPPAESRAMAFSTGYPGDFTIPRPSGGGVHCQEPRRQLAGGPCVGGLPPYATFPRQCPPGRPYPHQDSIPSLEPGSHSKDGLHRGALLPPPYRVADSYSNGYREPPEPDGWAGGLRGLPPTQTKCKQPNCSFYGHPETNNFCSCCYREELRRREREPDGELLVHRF
Outline: as §1

PRPF8 = PRPF8 (UniProt Q6P2Q9)
Outline: as §1

PSMD7 = target: T3, PSMD7 (UniProt P51665)
T3 sequence (whole entry): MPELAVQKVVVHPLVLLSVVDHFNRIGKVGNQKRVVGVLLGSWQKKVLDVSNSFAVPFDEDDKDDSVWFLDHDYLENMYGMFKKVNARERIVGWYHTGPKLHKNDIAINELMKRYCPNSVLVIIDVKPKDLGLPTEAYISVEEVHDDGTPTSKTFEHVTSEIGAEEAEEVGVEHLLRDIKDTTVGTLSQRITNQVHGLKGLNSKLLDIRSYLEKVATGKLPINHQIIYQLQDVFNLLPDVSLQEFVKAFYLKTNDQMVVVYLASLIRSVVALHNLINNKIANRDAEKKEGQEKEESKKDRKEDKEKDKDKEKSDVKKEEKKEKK
Outline: as §1

UCHL1 = UCHL1 (UniProt P09936)
Outline: as §1

UCHL3 = target: T4, UCHL3 (UniProt P15374)
T4 sequence (whole entry): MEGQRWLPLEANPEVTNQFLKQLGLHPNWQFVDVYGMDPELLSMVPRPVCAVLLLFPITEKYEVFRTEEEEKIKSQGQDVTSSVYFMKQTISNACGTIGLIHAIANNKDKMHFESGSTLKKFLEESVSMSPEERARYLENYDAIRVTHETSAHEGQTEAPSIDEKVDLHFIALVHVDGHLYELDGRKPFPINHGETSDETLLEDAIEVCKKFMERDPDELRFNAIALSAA
Outline: as §1

UCHL5 = target: T5, UCHL5 (UniProt Q9Y5K5)
T5 sequence (whole entry): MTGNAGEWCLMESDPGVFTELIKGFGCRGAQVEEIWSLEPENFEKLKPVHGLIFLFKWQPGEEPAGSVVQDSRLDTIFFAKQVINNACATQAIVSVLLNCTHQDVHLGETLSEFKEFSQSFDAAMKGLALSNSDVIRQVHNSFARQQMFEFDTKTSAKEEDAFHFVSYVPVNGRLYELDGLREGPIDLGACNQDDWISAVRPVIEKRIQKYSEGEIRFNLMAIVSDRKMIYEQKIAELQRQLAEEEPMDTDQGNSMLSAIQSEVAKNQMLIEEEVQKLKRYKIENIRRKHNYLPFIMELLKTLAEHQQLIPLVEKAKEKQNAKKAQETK
Outline: as §1

USP10 = USP10 (UniProt Q14694)
Outline: as §1

USP15 = target: T6, USP15 (UniProt Q9Y4E8)
T6 sequence (whole entry): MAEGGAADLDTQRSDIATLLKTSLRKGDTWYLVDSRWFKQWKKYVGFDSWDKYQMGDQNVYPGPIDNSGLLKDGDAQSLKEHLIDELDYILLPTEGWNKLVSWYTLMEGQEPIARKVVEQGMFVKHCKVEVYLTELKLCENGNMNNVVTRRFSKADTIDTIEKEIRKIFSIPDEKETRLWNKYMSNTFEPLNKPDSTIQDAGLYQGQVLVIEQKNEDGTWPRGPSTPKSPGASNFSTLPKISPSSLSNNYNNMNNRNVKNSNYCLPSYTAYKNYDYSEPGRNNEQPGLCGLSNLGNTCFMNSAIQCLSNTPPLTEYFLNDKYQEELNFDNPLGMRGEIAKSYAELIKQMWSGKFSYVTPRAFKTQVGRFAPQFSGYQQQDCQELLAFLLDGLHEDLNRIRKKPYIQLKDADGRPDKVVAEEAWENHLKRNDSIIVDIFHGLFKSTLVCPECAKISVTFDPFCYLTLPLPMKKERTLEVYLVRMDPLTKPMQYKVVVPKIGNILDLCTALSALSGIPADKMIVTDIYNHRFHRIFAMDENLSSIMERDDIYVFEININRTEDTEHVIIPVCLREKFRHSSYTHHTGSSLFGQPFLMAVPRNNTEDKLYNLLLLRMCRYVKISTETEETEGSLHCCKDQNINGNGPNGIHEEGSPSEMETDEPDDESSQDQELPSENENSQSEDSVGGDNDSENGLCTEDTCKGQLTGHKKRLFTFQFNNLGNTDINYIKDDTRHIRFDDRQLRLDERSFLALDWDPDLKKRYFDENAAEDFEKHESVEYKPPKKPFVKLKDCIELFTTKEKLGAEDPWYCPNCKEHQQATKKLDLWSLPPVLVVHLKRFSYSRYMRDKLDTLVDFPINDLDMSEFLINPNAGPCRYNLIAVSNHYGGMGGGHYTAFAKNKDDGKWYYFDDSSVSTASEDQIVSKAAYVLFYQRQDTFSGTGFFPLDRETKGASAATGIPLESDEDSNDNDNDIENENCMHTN
Outline: as §1

USP16 = USP16 (UniProt Q9Y5T5)
Outline: as §1

Measured: log2 ratio of Biotin-Ahx-Ub-VS probe labelling

USP16, sequence (Q9Y5T5 whole entry, looked up): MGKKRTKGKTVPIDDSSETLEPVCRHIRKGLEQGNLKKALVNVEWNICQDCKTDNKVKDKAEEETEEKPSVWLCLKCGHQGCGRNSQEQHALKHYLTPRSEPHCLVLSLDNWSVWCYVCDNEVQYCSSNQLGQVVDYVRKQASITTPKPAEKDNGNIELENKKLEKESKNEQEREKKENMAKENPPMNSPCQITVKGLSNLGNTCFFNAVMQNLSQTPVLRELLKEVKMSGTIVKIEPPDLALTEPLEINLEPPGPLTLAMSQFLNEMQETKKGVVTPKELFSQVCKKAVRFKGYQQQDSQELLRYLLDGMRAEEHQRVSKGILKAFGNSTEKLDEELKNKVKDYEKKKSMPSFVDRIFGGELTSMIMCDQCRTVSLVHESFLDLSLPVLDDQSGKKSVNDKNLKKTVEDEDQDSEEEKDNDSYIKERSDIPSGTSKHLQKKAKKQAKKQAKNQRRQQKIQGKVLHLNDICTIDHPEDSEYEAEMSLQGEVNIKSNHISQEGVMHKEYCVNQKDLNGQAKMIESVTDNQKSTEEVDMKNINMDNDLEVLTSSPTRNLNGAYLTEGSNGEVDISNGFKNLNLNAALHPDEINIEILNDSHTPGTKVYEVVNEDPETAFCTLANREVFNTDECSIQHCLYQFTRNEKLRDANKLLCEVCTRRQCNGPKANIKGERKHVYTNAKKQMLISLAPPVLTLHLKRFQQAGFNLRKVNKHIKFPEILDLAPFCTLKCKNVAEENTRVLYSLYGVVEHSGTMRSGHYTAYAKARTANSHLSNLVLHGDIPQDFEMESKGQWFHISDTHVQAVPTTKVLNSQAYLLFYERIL
USP10, sequence (Q14694 whole entry): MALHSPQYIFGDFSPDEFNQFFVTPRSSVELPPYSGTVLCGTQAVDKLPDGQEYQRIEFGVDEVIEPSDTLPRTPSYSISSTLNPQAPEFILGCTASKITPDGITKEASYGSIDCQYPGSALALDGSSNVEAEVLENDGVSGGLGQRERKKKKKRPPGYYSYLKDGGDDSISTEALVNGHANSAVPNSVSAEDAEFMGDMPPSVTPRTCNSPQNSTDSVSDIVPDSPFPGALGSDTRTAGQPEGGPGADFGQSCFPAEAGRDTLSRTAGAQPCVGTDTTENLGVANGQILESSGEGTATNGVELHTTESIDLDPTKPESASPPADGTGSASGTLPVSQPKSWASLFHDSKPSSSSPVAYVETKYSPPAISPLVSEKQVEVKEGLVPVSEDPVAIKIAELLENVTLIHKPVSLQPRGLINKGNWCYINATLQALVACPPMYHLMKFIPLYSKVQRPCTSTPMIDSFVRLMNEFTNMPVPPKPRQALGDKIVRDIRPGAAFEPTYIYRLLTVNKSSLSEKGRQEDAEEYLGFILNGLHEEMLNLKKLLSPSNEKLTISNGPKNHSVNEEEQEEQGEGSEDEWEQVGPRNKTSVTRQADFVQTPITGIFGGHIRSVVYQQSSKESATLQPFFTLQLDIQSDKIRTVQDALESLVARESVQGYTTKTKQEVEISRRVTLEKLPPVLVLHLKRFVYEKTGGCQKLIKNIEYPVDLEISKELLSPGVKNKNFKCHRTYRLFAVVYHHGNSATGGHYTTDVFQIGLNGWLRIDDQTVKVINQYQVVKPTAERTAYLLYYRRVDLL
UCHL1, sequence (P09936 whole entry, looked up): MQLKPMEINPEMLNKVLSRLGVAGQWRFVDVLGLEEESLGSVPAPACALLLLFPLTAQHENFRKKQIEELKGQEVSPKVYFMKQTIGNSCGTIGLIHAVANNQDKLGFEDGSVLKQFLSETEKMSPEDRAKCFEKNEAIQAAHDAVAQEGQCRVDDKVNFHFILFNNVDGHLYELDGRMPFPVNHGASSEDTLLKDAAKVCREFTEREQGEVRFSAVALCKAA

O=C(CCl)NC1CCC2(CC1)OCCO2
inactive: OTUD6B -0.272 | OTUD7B -0.893 | PRPF8 -0.267 | PSMD7 -0.147 | UCHL3 -0.0419 | UCHL5 -0.477 | USP10 -0.165 | USP15 -0.308 | USP16 -0.00437
active: UCHL1 -1.25
